Assay results reported in the supplement of paper PMC10849652.
About 7,900 targets were measured; listed, in parts, are those with a hit and a random draw of the rest. About 0.6% of all pairs of compound and target were hits.

What was measured:
Test in all cases: log2 fold change, soluble protein after heating vs DMSO (PISA); higher = thermal stabilisation; K562 cells, 10 uM, 30 min; active = over 0.2 and 3.5 SD of the protein, either way, in both replicates (recomputed)
[1] = compound: C1=CC=C(C=C1)[C@H](COC2=CC3=C(C=C2)NC(=O)N3)NC(=O)C4=CC=CN(C4=O)CC5=CC(=C(C=C5)F)F
Procedure, shortened: (§1)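 K562 cells at 2×10^6 cells/mL were treated with 10 μM compound for 30 min. Aliquots were heated for 3 min across 48°C-58°C, pooled, and extracted in PBS with 0.5% NP-40 at 4°C; soluble protein was the supernatant after 21,000xg for 90 min. Soluble protein was quantified by TMTpro 16plex LC-MS/MS with channel sums equalised, and reported as log2 fold change in thermal stability against DMSO controls, with values from duplicates.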

[2] = compound: CC1=C(SC2=C1C(=N[C@H](C3=NN=C(N32)C)CC(=O)N)C4=CC=C(C=C4)Cl)C
Procedure, shortened: as §1

[3] = compound: CC1=C2C(=CC=C1)N=C(N(C2=O)C3=CC=CC=C3C)CN4C=NC5=C(N=CN=C54)N
Procedure, shortened: as §1

[4] = compound: Cc1sc2c(c1C)C(c1ccc(Cl)cc1)=N[C@@H](CC(=O)OC(C)(C)C)c1nnc(C)n1-2
Procedure, shortened: as §1

[5] = compound: c1ccc([C@@H]2C[C@H]2NC2CCNCC2)cc1
Procedure, shortened: as §1

Chain of UniProt P52657 (P52657 whole entry, looked up): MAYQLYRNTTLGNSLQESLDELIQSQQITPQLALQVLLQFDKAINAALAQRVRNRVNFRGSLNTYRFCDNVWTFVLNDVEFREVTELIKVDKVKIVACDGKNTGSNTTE
Chain of UniProt Q9H6D7 (Q9H6D7 whole entry, looked up): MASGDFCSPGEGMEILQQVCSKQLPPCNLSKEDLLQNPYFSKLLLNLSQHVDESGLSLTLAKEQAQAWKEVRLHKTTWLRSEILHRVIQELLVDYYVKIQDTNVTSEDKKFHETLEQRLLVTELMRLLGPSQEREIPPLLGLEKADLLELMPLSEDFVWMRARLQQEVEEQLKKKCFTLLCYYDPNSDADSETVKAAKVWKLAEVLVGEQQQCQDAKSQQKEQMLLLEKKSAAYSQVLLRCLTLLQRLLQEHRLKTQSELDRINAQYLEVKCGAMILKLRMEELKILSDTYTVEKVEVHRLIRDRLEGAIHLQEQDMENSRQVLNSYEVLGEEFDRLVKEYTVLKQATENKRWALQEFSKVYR
Chain of UniProt Q92538 (Q92538 whole entry, looked up): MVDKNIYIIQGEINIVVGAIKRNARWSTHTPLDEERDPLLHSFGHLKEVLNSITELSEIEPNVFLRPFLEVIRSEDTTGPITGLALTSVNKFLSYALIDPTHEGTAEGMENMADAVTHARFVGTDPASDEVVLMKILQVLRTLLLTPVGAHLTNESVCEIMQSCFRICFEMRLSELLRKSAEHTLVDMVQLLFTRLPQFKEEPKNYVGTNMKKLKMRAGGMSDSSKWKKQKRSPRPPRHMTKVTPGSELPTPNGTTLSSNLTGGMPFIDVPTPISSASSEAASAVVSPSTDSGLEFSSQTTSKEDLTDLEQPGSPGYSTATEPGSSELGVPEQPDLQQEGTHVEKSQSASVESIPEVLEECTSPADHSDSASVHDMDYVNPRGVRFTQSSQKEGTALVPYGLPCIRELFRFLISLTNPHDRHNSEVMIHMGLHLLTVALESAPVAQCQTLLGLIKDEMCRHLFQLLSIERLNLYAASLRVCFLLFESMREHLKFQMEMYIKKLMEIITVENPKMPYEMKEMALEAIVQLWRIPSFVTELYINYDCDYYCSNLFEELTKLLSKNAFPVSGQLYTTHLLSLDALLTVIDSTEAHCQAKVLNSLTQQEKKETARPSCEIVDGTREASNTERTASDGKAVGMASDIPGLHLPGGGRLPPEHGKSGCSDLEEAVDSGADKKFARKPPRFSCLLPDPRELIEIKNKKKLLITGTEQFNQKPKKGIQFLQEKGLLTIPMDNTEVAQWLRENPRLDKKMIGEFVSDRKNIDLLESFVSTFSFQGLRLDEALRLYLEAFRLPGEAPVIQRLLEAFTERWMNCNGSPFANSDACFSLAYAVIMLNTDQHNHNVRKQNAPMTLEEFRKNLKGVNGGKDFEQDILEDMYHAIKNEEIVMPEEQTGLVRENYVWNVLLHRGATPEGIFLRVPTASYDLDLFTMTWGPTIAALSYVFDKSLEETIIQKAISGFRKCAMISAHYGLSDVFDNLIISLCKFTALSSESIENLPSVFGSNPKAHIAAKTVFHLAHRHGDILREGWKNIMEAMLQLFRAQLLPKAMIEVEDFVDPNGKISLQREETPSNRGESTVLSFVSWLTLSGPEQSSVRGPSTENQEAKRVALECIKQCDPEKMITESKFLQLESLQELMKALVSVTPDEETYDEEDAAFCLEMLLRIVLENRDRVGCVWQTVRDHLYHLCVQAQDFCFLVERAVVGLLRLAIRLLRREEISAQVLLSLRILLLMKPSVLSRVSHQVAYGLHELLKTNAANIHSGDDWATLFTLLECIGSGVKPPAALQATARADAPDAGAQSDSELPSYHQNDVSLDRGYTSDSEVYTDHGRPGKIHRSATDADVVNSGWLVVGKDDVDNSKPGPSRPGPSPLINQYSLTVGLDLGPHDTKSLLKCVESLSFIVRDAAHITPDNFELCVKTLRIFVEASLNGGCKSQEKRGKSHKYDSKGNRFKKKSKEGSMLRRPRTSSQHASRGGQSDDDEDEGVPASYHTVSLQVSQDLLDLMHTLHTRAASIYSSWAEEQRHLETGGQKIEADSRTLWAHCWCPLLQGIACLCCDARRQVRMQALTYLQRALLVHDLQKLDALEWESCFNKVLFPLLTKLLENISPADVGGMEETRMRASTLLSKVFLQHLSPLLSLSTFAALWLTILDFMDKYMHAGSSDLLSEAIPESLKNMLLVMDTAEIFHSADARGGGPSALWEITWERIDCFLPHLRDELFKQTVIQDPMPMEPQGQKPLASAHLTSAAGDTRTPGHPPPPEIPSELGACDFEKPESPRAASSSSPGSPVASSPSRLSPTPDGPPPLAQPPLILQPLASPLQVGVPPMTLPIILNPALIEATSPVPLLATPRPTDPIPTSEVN
Chain of UniProt P22087 (P22087 whole entry, looked up): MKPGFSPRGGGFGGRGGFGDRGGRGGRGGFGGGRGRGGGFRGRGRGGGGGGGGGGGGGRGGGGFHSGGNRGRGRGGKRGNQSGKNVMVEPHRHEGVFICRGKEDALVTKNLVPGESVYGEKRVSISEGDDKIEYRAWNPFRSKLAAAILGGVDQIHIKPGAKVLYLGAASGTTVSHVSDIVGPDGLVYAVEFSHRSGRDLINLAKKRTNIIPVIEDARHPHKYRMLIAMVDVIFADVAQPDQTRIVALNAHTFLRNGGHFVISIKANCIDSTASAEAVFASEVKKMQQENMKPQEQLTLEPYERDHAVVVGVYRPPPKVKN
Chain of UniProt P39748 (P39748 whole entry, looked up): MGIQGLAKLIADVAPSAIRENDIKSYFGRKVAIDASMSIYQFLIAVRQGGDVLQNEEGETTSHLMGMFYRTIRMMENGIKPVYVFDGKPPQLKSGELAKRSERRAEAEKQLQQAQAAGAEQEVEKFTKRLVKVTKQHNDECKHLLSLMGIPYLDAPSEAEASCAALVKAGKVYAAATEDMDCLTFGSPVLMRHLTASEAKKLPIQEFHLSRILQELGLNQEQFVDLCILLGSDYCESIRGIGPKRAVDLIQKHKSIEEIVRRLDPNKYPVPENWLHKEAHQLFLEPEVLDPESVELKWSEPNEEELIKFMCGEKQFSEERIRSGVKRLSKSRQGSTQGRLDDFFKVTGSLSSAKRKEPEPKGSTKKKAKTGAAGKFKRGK
Chain of UniProt Q9P2H3 (Q9P2H3 whole entry, looked up): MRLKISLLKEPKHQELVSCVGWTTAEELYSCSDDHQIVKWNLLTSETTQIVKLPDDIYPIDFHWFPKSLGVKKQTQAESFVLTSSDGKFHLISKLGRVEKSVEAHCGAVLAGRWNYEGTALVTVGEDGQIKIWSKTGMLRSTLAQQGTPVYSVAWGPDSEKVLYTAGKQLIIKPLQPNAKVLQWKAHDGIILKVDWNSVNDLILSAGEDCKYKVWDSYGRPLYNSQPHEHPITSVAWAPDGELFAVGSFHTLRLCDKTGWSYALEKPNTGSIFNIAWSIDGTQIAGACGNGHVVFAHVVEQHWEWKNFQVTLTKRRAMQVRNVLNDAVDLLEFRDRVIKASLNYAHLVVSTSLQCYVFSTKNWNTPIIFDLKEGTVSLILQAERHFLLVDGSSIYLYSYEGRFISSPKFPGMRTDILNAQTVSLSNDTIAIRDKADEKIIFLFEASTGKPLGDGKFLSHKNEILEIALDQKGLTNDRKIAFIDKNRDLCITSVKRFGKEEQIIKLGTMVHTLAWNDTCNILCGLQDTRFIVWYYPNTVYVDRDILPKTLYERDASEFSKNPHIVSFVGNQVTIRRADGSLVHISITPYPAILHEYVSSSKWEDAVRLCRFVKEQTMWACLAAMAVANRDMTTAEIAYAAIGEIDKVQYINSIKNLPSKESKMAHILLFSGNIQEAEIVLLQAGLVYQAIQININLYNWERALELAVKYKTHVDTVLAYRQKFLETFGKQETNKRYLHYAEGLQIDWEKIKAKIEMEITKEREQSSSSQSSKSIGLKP
Chain of UniProt Q86YM7 (Q86YM7 whole entry, looked up): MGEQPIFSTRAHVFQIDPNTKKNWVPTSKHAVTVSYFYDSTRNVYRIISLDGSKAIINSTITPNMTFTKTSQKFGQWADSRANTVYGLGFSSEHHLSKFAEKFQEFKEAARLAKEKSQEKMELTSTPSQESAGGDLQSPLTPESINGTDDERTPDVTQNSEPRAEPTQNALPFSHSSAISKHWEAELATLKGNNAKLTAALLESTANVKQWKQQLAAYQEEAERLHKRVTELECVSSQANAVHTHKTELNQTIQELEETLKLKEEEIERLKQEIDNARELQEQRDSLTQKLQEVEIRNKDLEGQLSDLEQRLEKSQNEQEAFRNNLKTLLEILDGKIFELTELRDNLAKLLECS
Chain of UniProt Q7Z4H3 (Q7Z4H3 whole entry, looked up): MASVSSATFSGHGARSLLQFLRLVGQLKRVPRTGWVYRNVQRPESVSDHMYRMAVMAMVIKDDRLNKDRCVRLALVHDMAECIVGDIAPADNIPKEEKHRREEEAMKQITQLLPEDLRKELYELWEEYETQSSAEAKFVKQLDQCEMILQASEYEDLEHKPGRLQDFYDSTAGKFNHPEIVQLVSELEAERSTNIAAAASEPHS
Chain of UniProt Q9NZC3 (Q9NZC3 whole entry, looked up): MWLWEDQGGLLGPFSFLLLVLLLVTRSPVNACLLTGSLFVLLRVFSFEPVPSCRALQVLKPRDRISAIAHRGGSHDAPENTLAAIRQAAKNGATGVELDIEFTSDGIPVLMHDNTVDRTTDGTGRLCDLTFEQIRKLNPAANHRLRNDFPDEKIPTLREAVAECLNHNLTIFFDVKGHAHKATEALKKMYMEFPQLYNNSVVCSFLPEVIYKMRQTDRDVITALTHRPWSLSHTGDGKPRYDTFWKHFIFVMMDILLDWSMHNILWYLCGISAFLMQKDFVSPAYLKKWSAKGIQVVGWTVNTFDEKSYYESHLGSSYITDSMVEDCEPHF
Chain of UniProt Q8WXD5 (Q8WXD5 whole entry, looked up): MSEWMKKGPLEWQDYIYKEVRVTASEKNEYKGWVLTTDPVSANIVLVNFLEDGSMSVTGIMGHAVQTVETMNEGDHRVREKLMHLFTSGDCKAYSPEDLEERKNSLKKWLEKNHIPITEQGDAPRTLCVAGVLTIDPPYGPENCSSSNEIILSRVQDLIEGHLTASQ
Chain of UniProt P63218 (P63218 whole entry, looked up): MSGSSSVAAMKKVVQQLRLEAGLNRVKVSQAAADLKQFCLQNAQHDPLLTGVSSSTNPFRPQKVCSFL

Target	log2 fold change [1]	log2 fold change [2]	log2 fold change [3]	log2 fold change [4]	log2 fold change [5]
GBE1 (UniProt Q04446)	-0.116 (inactive)	0.01 (inactive)	-0.009 (inactive)	0.03 (inactive)	0.008 (inactive)
GNG5 (UniProt P63218)	0.044 (inactive)	0.063 (inactive)	0.012 (inactive)	-0.064 (inactive)	0.018 (inactive)
FEN1 (UniProt P39748)	-0.198 (inactive)	0.097 (inactive)	0.157 (inactive)	-0.009 (inactive)	-0.043 (inactive)
GALC (UniProt P54803)	0.046 (inactive)	0.055 (inactive)	0.055 (inactive)	-0.043 (inactive)	0.006 (inactive)
GBA2 (UniProt Q9HCG7)	0.099 (inactive)	0.012 (inactive)	0.017 (inactive)	0.034 (inactive)	0.023 (inactive)
HMG20A (UniProt Q9NP66)	0.07 (inactive)	-0.085 (inactive)	0.048 (inactive)	0.048 (inactive)	0.536 (active)
HDAC6 (UniProt Q9UBN7)	0.159 (inactive)	0.008 (inactive)	-0.001 (inactive)	-0.002 (inactive)	0.009 (inactive)
HLTF (UniProt Q14527)	0.003 (inactive)	0.012 (inactive)	0.062 (inactive)	0 (inactive)	-0.001 (inactive)
HDDC2 (UniProt Q7Z4H3)	0.009 (inactive)	0.057 (inactive)	-0.012 (inactive)	-0.071 (inactive)	-0.038 (inactive)
FAT1 (UniProt Q14517)	-0.059 (inactive)	-0.038 (inactive)	0.126 (inactive)	-0.071 (inactive)	0.155 (inactive)
GSTT1 (UniProt P30711)	0.032 (inactive)	0.121 (inactive)	0.165 (inactive)	-0.146 (inactive)	0.026 (inactive)
GDE1 (UniProt Q9NZC3)	-0.019 (inactive)	0.037 (inactive)	0.025 (inactive)	-0.078 (inactive)	-0.055 (inactive)
GSK3B isoform 2 (UniProt P49841)	0 (inactive)	0.083 (inactive)	0.026 (inactive)	-0.016 (inactive)	-0.008 (inactive)
HOMER1 (UniProt Q86YM7)	-0.08 (inactive)	0.035 (inactive)	0.02 (inactive)	-0.005 (inactive)	0.007 (inactive)
GYS1 (UniProt P13807)	0.007 (inactive)	-0.13 (inactive)	-0.02 (inactive)	0.023 (inactive)	0.054 (inactive)
HADHB (UniProt P55084)	-0.238 (inactive)	0.235 (inactive)	0.2 (inactive)	0.363 (inactive)	-0.085 (inactive)
GAPVD1 isoform 6 (UniProt Q14C86)	-0.09 (inactive)	0.008 (inactive)	0.097 (inactive)	0.012 (inactive)	-0.018 (inactive)
GLUL (UniProt P15104)	-0.015 (inactive)	0.005 (inactive)	0 (inactive)	-0.007 (inactive)	0.02 (inactive)
GALNT1 (UniProt Q10472)	-0.034 (inactive)	0.069 (inactive)	-0.002 (inactive)	-0.01 (inactive)	-0.007 (inactive)
GEMIN6 (UniProt Q8WXD5)	0.027 (inactive)	-0.111 (inactive)	-0.053 (inactive)	-0.113 (inactive)	-0.063 (inactive)
GAGE12F (UniProt P0CL80)	-0.016 (inactive)	0.137 (inactive)	0.109 (inactive)	-0.089 (inactive)	0.012 (inactive)
HRC (UniProt P23327)	0.026 (inactive)	-0.042 (inactive)	0.055 (inactive)	0.014 (inactive)	0.033 (inactive)
GUSB (UniProt P08236)	0.019 (inactive)	-0.057 (inactive)	-0.048 (inactive)	0.039 (inactive)	0.053 (inactive)
HNRNPK isoform 2 (UniProt P61978)	-0.027 (inactive)	0.012 (inactive)	0.047 (inactive)	-0.023 (inactive)	0.013 (inactive)
GNL1 (UniProt P36915)	-0.042 (inactive)	-0.007 (inactive)	0.099 (inactive)	-0.037 (inactive)	-0.038 (inactive)
HIP1 (UniProt O00291)	0.137 (inactive)	-0.009 (inactive)	0.106 (inactive)	0.019 (inactive)	0.045 (inactive)

Target	log2 fold change [1]	log2 fold change [2]	log2 fold change [3]	log2 fold change [4]	log2 fold change [5]
HNRNPC isoform 2 (UniProt P07910)	0.102 (inactive)	-0.441 (inactive)	-0.171 (inactive)	0.07 (inactive)	0.139 (inactive)
GPD1 (UniProt P21695)	0.095 (inactive)	0.028 (inactive)	0.123 (inactive)	-0.019 (inactive)	-0.238 (inactive)
GOPC (UniProt Q9HD26)	-0.315 (inactive)	-0.016 (inactive)	0.018 (inactive)	0.169 (inactive)	-0.054 (inactive)
GBF1 (UniProt Q92538)	-0.078 (inactive)	0.036 (inactive)	0.072 (inactive)	-0.005 (inactive)	0.003 (inactive)
GHDC (UniProt Q8N2G8)	0.061 (inactive)	0.016 (inactive)	0.022 (inactive)	0.031 (inactive)	-0.019 (inactive)
GLA (UniProt P06280)	0.019 (inactive)	-0.019 (inactive)	-0.01 (inactive)	0.007 (inactive)	0.017 (inactive)
IFT80 isoform 3 (UniProt Q9P2H3)	-0.011 (inactive)	0.052 (inactive)	0.083 (inactive)	-0.036 (inactive)	-0.027 (inactive)
GABARAPL1 isoform 2 (UniProt Q9H0R8)	0.02 (inactive)	0.094 (inactive)	0.073 (inactive)	-0.022 (inactive)	-0.036 (inactive)
HDGFL2 (UniProt Q7Z4V5)	-0.043 (inactive)	0.007 (inactive)	-0.03 (inactive)	-0.012 (inactive)	0.065 (inactive)
IDH3A (UniProt P50213)	-0.029 (inactive)	0.018 (inactive)	0.026 (inactive)	-0.025 (inactive)	-0.005 (inactive)
HAUS4 (UniProt Q9H6D7)	0.094 (inactive)	-0.066 (inactive)	0.077 (inactive)	-0.021 (inactive)	-0.002 (inactive)
GATA1 (UniProt P15976)	0.061 (inactive)	-0.014 (inactive)	0.064 (inactive)	0.117 (inactive)	0.029 (inactive)
FBL (UniProt P22087)	0.095 (inactive)	-0.267 (inactive)	-0.126 (inactive)	0.18 (inactive)	0.074 (inactive)
GTF3A (UniProt Q92664)	0.002 (inactive)	-0.001 (inactive)	0.08 (inactive)	-0.072 (inactive)	-0.071 (inactive)
GOLGA8R (UniProt I6L899)	0.106 (inactive)	0.211 (inactive)	0.326 (inactive)	0.043 (inactive)	-0.003 (inactive)
FBXO9 (UniProt Q9UK97)	-0.011 (inactive)	0.23 (inactive)	0.016 (inactive)	0.161 (inactive)	0.07 (inactive)
GLS isoform 3 (UniProt O94925)	-0.077 (inactive)	0.204 (inactive)	0.024 (inactive)	-0.168 (inactive)	0.067 (inactive)
FDXR isoform 7 (UniProt P22570)	-0.069 (inactive)	0.106 (inactive)	0.038 (inactive)	-0.037 (inactive)	-0.01 (inactive)
HHEX (UniProt Q03014)	0.054 (inactive)	0.187 (inactive)	0.469 (inactive)	0.026 (inactive)	0.516 (inactive)
GIGYF2 (UniProt Q6Y7W6)	-0.006 (inactive)	0.057 (inactive)	0.057 (inactive)	0.012 (inactive)	-0.046 (inactive)
GCDH (UniProt Q92947)	0.021 (inactive)	0.012 (inactive)	0.036 (inactive)	-0.043 (inactive)	-0.019 (inactive)
GTF2A2 (UniProt P52657)	0.003 (inactive)	0.057 (inactive)	0.092 (inactive)	-0.064 (inactive)	-0.017 (inactive)
GLYR1 (UniProt Q49A26)	0.147 (inactive)	0.054 (inactive)	-0.016 (inactive)	0.058 (inactive)	0.067 (inactive)
GABARAPL2 (UniProt P60520)	0.037 (inactive)	0.035 (inactive)	0.039 (inactive)	-0.038 (inactive)	-0.055 (inactive)
FDPS (UniProt P14324)	-0.328 (inactive)	0.063 (inactive)	0.143 (inactive)	0.001 (inactive)	-0.121 (inactive)
